The panel holds about 79,000 compounds, 15% with a hit somewhere; the sample as a whole holds those more often. The source made the active and inactive calls. Cut-off read from the data, not from the text of the source: active = growth inhibition above about 70%; inactive = the rest.
Columns and labels:
[1] = NCI Yeast Anticancer Drug Screen. Data for the rad50 strain (AID 155);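 note: 0% = growth of vehicle-only cultures of the same strain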; settings: S. cerevisiae rad50 strain growth inhibition, hits give high values
Outline: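 A DNA repair-deficient yeast mutant serves as the test organism; compound-induced growth inhibition is calculated against vehicle-treated cells.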

[2] = NCI Yeast Anticancer Drug Screen. Data for the mec2-1 strain (AID 157); settings: S. cerevisiae mec2-1 strain, hits give high values
Outline: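 Readout is yeast growth inhibition, normalised to vehicle-treated controls, in the mec2-1 strain exposed to compound.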

[3] = NCI Yeast Anticancer Drug Screen. Data for the sgs1 mgt1 strain (AID 161);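 note: 0% = growth of cultures given vehicle only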; settings: S. cerevisiae sgs1 mgt1 strain, hits give high values
Outline: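 Compounds are added to genetically altered yeast, and growth is compared with cultures given vehicle alone to give percent inhibition.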

[4] = NCI Yeast Anticancer Drug Screen. Data for the cln2 rad14 strain (AID 165);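 note: 0% = growth equal to vehicle treated cultures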; settings: S. cerevisiae cln2 rad14 strain, hits give high values
Outline: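 Relative to vehicle controls, growth inhibition of compound-treated cln2 rad14 yeast was recorded.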

[5] = NCI Yeast Anticancer Drug Screen. Data for the bub3 strain (AID 167); settings: S. cerevisiae bub3 mutant strain, hits give high values
Outline: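 Inhibition values come from growth of compound-treated mutant yeast normalised to vehicle-treated controls.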

[6] = NCI Yeast Anticancer Drug Screen. Data for the mlh1 rad18 strain (AID 175); settings: S. cerevisiae mlh1 rad18 strain growth inhibition, hits give high values
Outline: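 Test agents were incubated with a yeast strain of defined genotype (DNA damage repair defect). Inhibition of growth was derived by comparison with vehicle-exposed cultures.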

[7] = at 5.0 µM (retest, dose inferred, filed as 0.5)
[8] = at 50.0 µM (retest, dose inferred, filed as 5.0)

Measured: growth inhibition

O=C(O)C1CC2c3ccccc3C1([N+](=O)[O-])c1ccccc12 (configuration not stated)
inactive: [1]; [7] 0% | [1]; [8] 8% | [1]; at 50.0 µM 14.2% | [2]; [7] -1% | [2]; [8] 4% | [2]; at 50.0 µM 1.45% | [3]; [7] 0% | [3]; [8] 7% | [3]; at 50.0 µM 31.1% | [4]; [7] -3% | [4]; [8] 15% | [4]; at 50.0 µM 41% | [5]; [7] 2% | [5]; [8] 6% | [5]; at 50.0 µM 3.5% | [6]; [7] 0% | [6]; [8] 8% | [6]; at 50.0 µM 21.1%

C[CH2][Sn]([Br])([CH2]C)[c]1ccccc1CN(C)C
inactive: [1]; [7] 30% | [1]; at 50.0 µM 46.2% | [2]; [7] 23% | [2]; [8] 69% | [2]; at 50.0 µM 65.5% | [3]; [7] 9% | [4]; [7] 34% | [4]; [8] 53% | [5]; [7] 11% | [6]; [7] 22%
active: [1]; [8] 76% | [3]; [8] 77% | [3]; at 50.0 µM 87.8% | [4]; at 50.0 µM 71.2% | [5]; [8] 78% | [5]; at 50.0 µM 86.8% | [6]; [8] 79% | [6]; at 50.0 µM 86.7%

c1cc[c]([Pb]([S]c2nc3ccccc3[nH]2)([c]2ccccc2)[c]2ccccc2)cc1
active: [1]; [7] 99% | [1]; [8] 99% | [1]; at 50.0 µM 91.4% | [2]; [7] 100% | [2]; [8] 99% | [2]; at 50.0 µM 92.7% | [3]; [7] 99% | [3]; [8] 99% | [3]; at 50.0 µM 92.2% | [4]; [7] 99% | [4]; [8] 99% | [4]; at 50.0 µM 91.8% | [5]; [7] 99% | [5]; [8] 99% | [5]; at 50.0 µM 91.3% | [6]; [7] 99% | [6]; [8] 99% | [6]; at 50.0 µM 90.3%

CCCCCCCCc1ccc(OCCN(CCCl)CCCl)cc1
inactive: [1]; [7] 3% | [2]; [7] -23% | [3]; [7] -130% | [4]; [7] -2% | [5]; [7] -4% | [6]; [7] 4%
active: [1]; [8] 99% | [1]; at 50.0 µM 98.7% | [2]; [8] 100% | [2]; at 50.0 µM 99.4% | [3]; [8] 99% | [3]; at 50.0 µM 99.1% | [4]; [8] 99% | [4]; at 50.0 µM 99.3% | [5]; [8] 99% | [5]; at 50.0 µM 99.2% | [6]; [8] 99% | [6]; at 50.0 µM 99.2%

COc1cc(C2c3[nH]c4ccccc4c3[C@@H](Nc3ccc(C#N)cc3)[C@H]3COC(=O)N23)cc(OC)c1O (some centres not stated)
inactive: [1]; [7] 19% | [2]; [7] 21% | [3]; [7] -15% | [3]; [8] 61% | [3]; at 50.0 µM 58.8% | [4]; [7] -3% | [4]; [8] 57% | [5]; [7] -23% | [5]; at 50.0 µM 65.9% | [6]; [7] 21% | [6]; at 50.0 µM 50.8%
active: [1]; [8] 95% | [1]; at 50.0 µM 73.8% | [2]; [8] 91% | [2]; at 50.0 µM 77.3% | [4]; at 50.0 µM 71.4% | [5]; [8] 70% | [6]; [8] 71%

COC([CH2][Hg])CN1C(=O)c2cc(C)c(C)cc2C1=O (configuration not stated)
active: [1]; [7] 99% | [1]; [8] 99% | [1]; at 50.0 µM 99.3% | [2]; [7] 100% | [2]; [8] 100% | [2]; at 50.0 µM 99.7% | [3]; [7] 100% | [3]; [8] 100% | [3]; at 50.0 µM 99.6% | [4]; [7] 99% | [4]; [8] 99% | [4]; at 50.0 µM 98.3% | [5]; [7] 99% | [5]; [8] 99% | [5]; at 50.0 µM 98.7% | [6]; [7] 99% | [6]; [8] 99% | [6]; at 50.0 µM 99.3%

O=C(C[n+]1ccccc1)C1CCc2ccccc2C1 (configuration not stated)
inactive: [1]; [7] -3% | [1]; [8] -4% | [1]; at 50.0 µM 9.25% | [2]; [7] 0% | [2]; [8] -2% | [2]; at 50.0 µM 5.7% | [3]; [7] -1% | [3]; [8] 0% | [3]; at 50.0 µM -1.5% | [4]; [7] 0% | [4]; [8] -5% | [4]; at 50.0 µM 39% | [5]; [7] -2% | [5]; [8] -3% | [5]; at 50.0 µM -21.1% | [6]; [7] -6% | [6]; [8] -6% | [6]; at 50.0 µM 3.2%

CC(=O)c1ccc(-[n+]2c(C)cc(-c3ccccc3)cc2C)cc1
inactive: [1]; [7] -11% | [1]; [8] -1% | [1]; at 50.0 µM -15.4% | [2]; [7] -1% | [2]; [8] -6% | [2]; at 50.0 µM -7.4% | [3]; [7] -19% | [3]; [8] -8% | [3]; at 50.0 µM -13.6% | [4]; [7] 3% | [4]; [8] -3% | [4]; at 50.0 µM 39.6% | [5]; [7] -4% | [5]; [8] -1% | [5]; at 50.0 µM 15.7% | [6]; [7] -5% | [6]; [8] -6% | [6]; at 50.0 µM 21.9%

CCOC(=O)c1[nH]cnc1/N=N/N(C)N
inactive: [3]; [7] 53% | [4]; [7] 28% | [5]; [7] 47%
active: [1]; [7] 97% | [1]; [8] 98% | [1]; at 50.0 µM 86.8% | [2]; [7] 99% | [2]; [8] 99% | [2]; at 50.0 µM 92% | [3]; [8] 87% | [3]; at 50.0 µM 90.1% | [4]; [8] 81% | [4]; at 50.0 µM 89.2% | [5]; [8] 88% | [5]; at 50.0 µM 89.5% | [6]; [7] 97% | [6]; [8] 97% | [6]; at 50.0 µM 90%
